The test system of assay [1] is Staphylococcus aureus. To be noted: Concentration 32 ug.mL-1, ASSAY_TEST Inhibition of Bacterial Growth, detection method Absorption (OD600), MEDIA CAMHB, plate type 384well, NBS, CORNING #3640, time 18 hr.
The test system of assay [2] is Escherichia coli. To be noted: Concentration 32 ug.mL-1, ASSAY_TEST Inhibition of Bacterial Growth, detection method Absorption (OD600), MEDIA CAMHB, plate type 384well, NBS, CORNING #3640, time 18 hr.

“And” between values parts separate entries of the source, which are not always exact repeats. Identical values can stand only once. Potency and affinity values are given separately.

The Inhibition is the drop in the measured response relative to a control, in per cent.

For `C1CNCCNCCNCCNC1`, the Inhibition is reported as 30% in assay [1] and 9.31% in assay [2].
Taken in the same sequence, the figures for `C#CCNc1nc(Cl)c(C#N)c(-c2ccccc2)c1C#N` were 4.06% and 10.8%.
Taken in the same sequence, the figures for `N#Cc1cc(C#N)c(Cl)nc1N` were 11.29% and 7.53%.
Regarding `NC(=O)N/N=C/c1c[nH]c2ccccc12`, the Inhibition in assay [1] came out at 3.48%; in assay [2], 5.19%.
Taken in the same sequence, the figures for `COc1cc(CCC(N)=O)ccc1O` were 8.5% and 5.11%.
Taken in the same sequence, the figures for `N#CC1=C(N)NC(=O)CC1c1ccccc1` (centres undefined) were 34.44% and 4.14%.
On to `CCCCNNC(=O)c1cc2ccccc2[nH]1`, for which the figures for the Inhibition in assay [1] and in assay [2] were 0.71% and -2.05%, respectively.
As to `COc1ccc(C2C(C#N)=C(N)Oc3[nH]nc(C)c32)cc1` (centres undefined), the Inhibition amounted to 4.82% in assay [1] and 6.91% in assay [2].
Taken in the same sequence, the figures for `C#CCNc1nc(NCCC2CCN(Cc3ccccc3)CC2)c(C#N)cc1C#N` were -4.51% and -8.4%.
For `C/C(Cc1ccccc1)=N\NC(=O)c1c[nH]c2ccccc12`, the figures for the Inhibition in assay [1] and in assay [2] were 5.98% and 14.48%, respectively.
Taken in the same sequence, the figures for `C#CCN(C)c1nc(OC)c(C#N)cc1C#N` were 10.54% and -19.1%.
Taken in the same sequence, the figures for `Cn1ccnc1C1C2=C(CC(C)(C)CC2=O)Oc2nc3c(c(N)c21)CCC3` (centres undefined) were 12% and -19.85%.
Turning to `C#CCNc1nc(N)c(C#N)cc1C#N`, the Inhibition in assay [1] is -1.17%; in assay [2], -11.19%.
For `CCOC(=O)C1=C(C)OC(N)=C(C#N)C1c1cccs1` (centres undefined), the results for the Inhibition in assay [1] and in assay [2] were 8.64% and -14.26%, respectively.
Taken in the same sequence, the figures for `N#Cc1cc2c(N)n[nH]c2nc1N` were 14.97% and 10.46%.
With `CC(=O)/C=C/C1CCN(Cc2ccccc2)CC1`, the Inhibition in assay [1] is reported as 28.47%; in assay [2], -12.86%.
Taken in the same sequence, the figures for `O=C(O)c1cc2ccccc2[nH]1` [INDOLE-2-CARBOXYLIC ACID] were 5.6% and 18.03%.
`N#Cc1cc(C#N)c(NC2CCN(Cc3ccccc3)CC2)nc1N`: the Inhibition in assay [1] (32 ug/mL) is 23.9% and 14.84%; in assay [2] (32 ug/mL), -6.37% and -14.46%.
In the case of `COc1cc(C2C(C#N)=C(N)Oc3ccc4ccccc4c32)ccc1O` (centres undefined), the Inhibition in assay [1] was 37.28%; in assay [2], -11.46%.
Taken in the same sequence, the figures for `CN(N=O)C(=O)NC1(C(=O)O)CC1c1ccccc1` (centres undefined) were 15% and 11.14%.
In the case of `c1ccc(COc2ccc3[nH]ccc3c2)cc1`, the Inhibition in assay [1] amounted to 4.67%; in assay [2], 3.23%.
Regarding `Cc1cc(Br)cc(C)c1NC=C(C#N)C#N`, the Inhibition is 7.73% in assay [1] and 12.6% in assay [2].
`CCOC(=O)C1=C(C)OC(N)=C(C#N)C1c1ccccc1OC` (centres undefined): the Inhibition in assay [1] was 23.12%; in assay [2] it was -9.51%.
Turning to `COc1ccc2cc(C3C4=C(CC(C)(C)CC4=O)Oc4nc5c(c(N)c43)CCC5)c(Cl)nc2c1` (centres undefined), the Inhibition was determined as 18.17% in assay [1] and 11.31% in assay [2].
Taken in the same sequence, the figures for `COc1ccc(-c2cc(-c3cc4ccc(OC)cc4nc3Cl)cc(=O)[nH]2)cc1` were 18.65% and -13.67%.
For `CC(C)CC(C)NNC(=O)c1cc2ccccc2[nH]1` (centres undefined), the Inhibition in assay [1] was -8.06%; in assay [2] it was -7.16%.
In the case of `COc1ccc(C2c3c(nc4c(c3N)CCCC4)Oc3ccc4ccccc4c32)cc1OC` (centres undefined), the Inhibition in assay [1] is on record as 3.78%; in assay [2], 13.42%.
Taken in the same sequence, the figures for `CNC(=O)NC1(C(=O)O)CC1c1ccccc1` (centres undefined) were 10.75% and 8.23%.
Taken in the same sequence, the figures for `O=C(COc1ccc2ccccc2c1)NNCc1c[nH]c2ccccc12` were 3.31% and 7.68%.
In the case of `C#CCN(C)Cc1cc2cc(OCCCC3CCN(Cc4ccc(OC)c5ncccc45)CC3)ccc2n1C`, the results for the Inhibition in assay [1] and in assay [2] were 8.98% and -14.67%, respectively.
Taken in the same sequence, the figures for `CSC1=NC2(CC2c2ccccc2)C(=O)N1C` (centres undefined) were -3.53% and -1.26%.
`CC#CCN(Cc1ccccc1)c1nc(N)c(C#N)cc1C#N`: the Inhibition in assay [1] is 14.89%; in assay [2] it was -4.77%.
Taken in the same sequence, the figures for `CCOC(=O)/C(C#N)=C\c1ccc(C)cc1` were 28.15% and 15.07%.
Taken in the same sequence, the figures for `CC(C)C(=O)N/N=C/c1c[nH]c2ccccc12` were 10.48% and 9.69%.
Taken in the same sequence, the figures for `C=C1CN(C)c2c(C#N)cc(C#N)c(=S)n21` were 18.51% and -1.72%.
Turning to `N#CC1=C(N)Oc2c(ccc3ccccc23)C1c1ccc(Cl)c(Cl)c1` (centres undefined), the values for the Inhibition in assay [1] and in assay [2] were 0.79% and 0.95%, respectively.
Taken in the same sequence, the figures for `N#Cc1c(Cl)nc(Sc2ccccc2)c(C#N)c1-c1ccccc1` were 3.48% and -17.27%.
Consider `Nc1c2c(nc3ccc([N+](=O)[O-])cc13)CCCC2`, for which the Inhibition is reported as 53.1% in assay [1] and 1.31% in assay [2].
Taken in the same sequence, the figures for `CC1=NC(=Cc2ccc([N+](=O)[O-])cc2)C(=O)O1` were 3.5% and -3.97%.
Taken in the same sequence, the figures for `Cc1ccc(CNNC(=O)c2cc3ccccc3n2C)cc1` were -9.87% and -8.9%.
Taken in the same sequence, the figures for `COc1ccc(-c2cc(-c3ccccc3)c(C#N)c(N)n2)cc1` were 10.32% and -23.38%.
As for `CCCC(C)NNC(=O)c1cc2ccccc2[nH]1` (centres undefined), the Inhibition was 2.06% in assay [1] and 3.83% in assay [2].
Taken in the same sequence, the figures for `CNC(=O)c1cc2cc(OCc3ccccc3)ccc2n1C` were 23.23% and -13.67%.
Taken in the same sequence, the figures for `Cc1ccc2nc(Cl)c(/C=N/N)cc2c1` were 28.8% and 25.39%.
Take `CCOC(=O)C1=C(C)Oc2nc3c(c(N)c2C1c1nccn1C)CCCCC3` (centres undefined): the Inhibition in assay [1] is reported as 10.64%; in assay [2], -6.7%.
Taken in the same sequence, the figures for `COc1ccc2c(c1)cc(CO)n2C` were 3.66% and 11.03%.
For the compound `Cc1nn(-c2ccccc2)c2nc(C)n3nc(-c4ccccc4)nc3c12`, the Inhibition is reported as 16.28% in assay [1] and 8.31% in assay [2].
Taken in the same sequence, the figures for `CC1Cc2c(Br)nc3nc4c(c(N)c3c2NC1=O)CCCC4` (centres undefined) were 27.55% and -12.78%.
As to `CCOC(=O)c1c(C)nc(NCC2CCN(Cc3ccccc3)CC2)c(C#N)c1-c1ccccc1`, the Inhibition is reported as 24.62% in assay [1] and -10.38% in assay [2].
Taken in the same sequence, the figures for `C#CCn1c(N)c(C#N)c2cc(O)ccc21` were 28.27% and -2.03%.
`COc1ccc2cc(C=O)c(Cl)nc2c1`: the Inhibition was determined as 17.7% in assay [1] and 25.34% in assay [2].
Taken in the same sequence, the figures for `Cn1c(C(=O)O)cc2cc(OCCCC3CCN(Cc4ccccc4)CC3)ccc21` were 27.49% and -8.76%.
Taken in the same sequence, the figures for `C#CCN(C)c1nc(OC)c(C#N)c(-c2ccccc2)c1C#N` were 44.46% and -5.76%.
With `Nc1c2c(nc3c1C(c1ccccc1)c1ccc4ccccc4c1O3)CCCC2` (centres undefined), the Inhibition in assay [1] is listed as 23.6%; in assay [2], -5.04%.
Taken in the same sequence, the figures for `CCOC(=O)c1c[nH]c2ccc(OC)cc12` were 4.86% and 9.94%.
Taken in the same sequence, the figures for `O=C(COc1ccc2ccccc2c1)N/N=C/c1c[nH]c2ccccc12` were 3.21% and 6.84%.
Taken in the same sequence, the figures for `C#CCN(C)c1nc(NCCC2CCN(Cc3ccccc3)CC2)c(C#N)cc1C#N.Cl` were 16.92% and -3.04%.
Turning to `CN(C)c1nc2nc3c(c(N)c2c(-c2ccccc2)c1C#N)CCCC3`, the Inhibition is given as 5.71% in assay [1] and -1.51% in assay [2].
Taken in the same sequence, the figures for `COC(=O)C(C#N)=Cc1ccccc1` were 23.27% and 9.25%.
Taken in the same sequence, the figures for `CC1=N/C(=C(\C)c2ccccc2)C(=O)O1` were -1.19% and 0.61%.
Taken in the same sequence, the figures for `CC(C)(C)OC(=O)Nc1ccccn1` were 38.41% and -0.38%.
Take `Cc1nn(-c2ccccc2)c2ncn3nc(-c4ccccc4)nc3c12`: the results for the Inhibition in assay [1] and in assay [2] were 11.88% and 13.25%, respectively.
Regarding `COc1cccc(C2C(C#N)=C(N)Oc3[nH]nc(C)c32)c1` (centres undefined), the Inhibition was found to be 6.27% in assay [1] and 6.61% in assay [2].
For the compound `CSC1=NC(=Cc2cn(C(c3ccccc3)(c3ccccc3)c3ccccc3)c3ccccc23)C(=O)N1C`, the Inhibition in assay [1] is reported as -1.08%; in assay [2], 9.28%.
Taken in the same sequence, the figures for `O=C1C=C(Nc2ccccc2)C(=O)N1c1ccccc1` were 3.04% and 4.55%.
For the compound `COc1ccc(C2C(C#N)=C(N)Oc3c2ccc2ccccc32)cc1OC` (centres undefined), the Inhibition in assay [2] is on record as -16.13%.
With `CCOC(=O)c1c(C)nc2nc3c(c(N)c2c1-c1ccc(Cl)cc1)CCCCC3`, the Inhibition in assay [1] is reported as 2.05%; in assay [2], -16.85%.
Taken in the same sequence, the figures for `COc1nc2nc3c(c(N)c2cc1C#N)CCCC3` were 30.12% and -3.63%.
Taken in the same sequence, the figures for `Cc1nn(-c2ccccc2)c2ncnc(Nc3ccccc3)c12` were 6.52% and 10.84%.
As for `C#CCN(C)c1nc(N)c(C#N)cc1C#N`, the Inhibition in assay [2] (32 ug/mL) is -6.57% and -4.54%.
Same read-out and setting: under `COc1cccc(C2c3c(ccc4ccccc34)OC(=N)C2(Br)C#N)c1` (centres undefined) stands -22.74% and -4.85%.
With `COc1cc(C2c3ccc4ccccc4c3Oc3nc4c(c(N)c32)CCCC4)ccc1O.Cl` (centres undefined), the Inhibition in assay [1] was -4.49%; in assay [2], -1.18%.
For the compound `C#CCNc1ncc(C#N)c(N)n1`, the Inhibition is recorded as 8.61% in assay [1] and -16.66% in assay [2].
For the compound `CCOC(=O)C1=C(C)Nc2nc3c(c(N)c2C1c1cccc(OC)c1)CCCC3` (centres undefined), the Inhibition in assay [1] is reported as 17.18%; in assay [2] it was -19.26%.
Consider `N#CC1=C(N)Oc2c(ccc3ccccc23)C1c1c(Cl)cccc1Cl` (centres undefined), for which the Inhibition in assay [1] is 8.27%; in assay [2] it was 6.46%.
Taken in the same sequence, the figures for `CCC(CC)NNC(=O)c1c[nH]c2ccccc12.Cl` were 4.35% and 0.83%.
Turning to `CC1=C(C(=O)N2[C@@H]3C[C@H]4CCC3(CS2(=O)=O)C4(C)C)C(c2ccccc2)C(C#N)=C(N)O1` (some centres undefined), the Inhibition is -1.02% in assay [1] and 15% in assay [2].
Regarding `N#Cc1c(-c2cccc([N+](=O)[O-])c2)c2ccc3ccccc3c2oc1=O`, in assay [2] (32 ug/mL), the Inhibition is -5.38% and -17.97% and -15.63%.
Turning to `COc1ccc(C=C2N=C(c3ccccc3)OC2=O)cc1`, the Inhibition in assay [1] is 12.56%; in assay [2], 14.02%.

The values are drawn from ChEMBL document CHEMBL4513135, “CO-ADD screening of IQOG CSIS (Spain) compounds”.
